± gives the standard deviation of the averaged measurements. Over roughly 25,000 sequences, “ln(normalized median fluorescence intensity)” has its median near 8.9; the highest 2% begin near 10. Many of the other results were omitted from the sample, so the highest values are more common in it than they were.

Consider 90 sequences from the supplement of paper PMC11417369.

The assay deals with PfAP2-LT AP2 domain (GST-tagged). Kind of assay: gcPBM binding intensity (ln(normalized median fluorescence intensity)); higher = stronger DNA binding. An outline of the steps:
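Binding intensity is the highest Masliner-normalised natural-log median intensity over replicate spots in either probe orientation. To obtain it, GST-tagged P. falciparum DNA-binding domains made in E. coli were incubated for 1 h on an Agilent 4 × 180k array of primer-extended double-stranded 36-bp intergenic genomic probes plus negative controls. Detection used Alexa488 anti-GST antibody with scanning at 488 nm.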
As for “GAGAGAGAAATAAAAAGTACATACATATATATACAT [XGTACX_site2267]”, the “gcPBM binding intensity (ln)” value came out at 8.84 ± 0.58.
For the sequence “ATATATATATGAATCACACACAAAAAATATAGAGAT [CACACA_site3913]”, the “gcPBM binding intensity (ln)” value came to 9.51 ± 0.41.
As for “TTAAAGCACCCATGCACACACACAAGGGAAAAGAAA [CACACA_site4289]”, the “gcPBM binding intensity (ln)” value is 9.49 ± 0.4.
The value for “CATTTTTCTATATGTGCATGTAAGATAAGAATAATT [TGCATGCA_site107]” was 8.48 ± 0.3; that for “AGGAACATTTACGCCCCACACACCTACCAACAAAAA [CACACA_site3827]” was 9.59 ± 0.23; that for “ATTCATTATTCACCTTGTACACAAATGATTATCGTA [XGTACX_site455]” was 8.93 ± 0.45.
Under “TAAATACATTTATGTACACACACATAGATGTATATT [CACACA_site5618]” stands 9.22 ± 0.36; under “TATTTACATATTTATATACACACTTTTGCGTGTCTG [CACACA_site1110]”, 9.36 ± 0.67.
Under “GATCCATTATTGATCCGTACTTATTCATGTTATATA [XGTACX_site5946]” stands 8.91 ± 0.51; under “AATAAATTTAGACACACACACACATATAAATAAATA [CACACA_site6531]”, 10.1 ± 0.23; under “AAAAAAAAAAAAAAAACATGCAGTTAGTGGTTTTTT [TGCATGCA_site243]”, 8.82 ± 0.4.
“GTTTGATTAAACTTGACACACATATATATAAATATA [CACACA_site1784]”: the “gcPBM binding intensity (ln)” value was 8.71 ± 0.44.
On to “AATTAAATTACTTATACACACATAAAATGGGTGTAT [CACACA_site4703]”, for which the “gcPBM binding intensity (ln)” value came to 8.97 ± 0.37.
Under GTGTAATGCTTATCGGTGCATATATATATATATATA stands 10.13 ± 0.021; under “AATATAAATAATGTTAAACACACATACCGATATATA [CACACA_site8869]”, 9.02 ± 0.45.
Under TCTTTTTCTTGACGAGTGCAAAAATTGTGTTTGAAA stands 8.48 ± 0.35; under “TATATAATTATAAGAACACACATATATATATATATA [CACACA_site2472]”, 9.6 ± 0.16; under “AAAAAAAAAAAAAACACACACACACCCACATATACA [CACACA_site2663]”, 10.2 ± 0.16.
Under “AAGGATCACAGACAAACACACATATATATATATATA [CACACA_site4469]” stands 10.1 ± 0.16; under “AAAATCACAAAACACACACACACAAAAAAAAAAAAA [CACACA_site1443]”, 9.49 ± 0.53; under “ACATCAAGCAGACACACACACACACCCACCCACCGA [CACACA_site371]”, 10.4 ± 0.11.
On to “AAAATTAACCGTAACACACACACATATATATATATA [CACACA_site3964]”, for which the “gcPBM binding intensity (ln)” value came to 9.96 ± 0.28.
The value for “TTTTTTTTTGTTAGTTGTACGTTAAATGAATTTACT [XGTACX_site7675]” was 8.67 ± 0.57; that for “CACAAACAAAAACACACACACACACCGACAAAAATG [CACACA_site5362]” was 10.24 ± 0.092.
Under “TATATATATATTTATACACACACATATATTTATATA [CACACA_site8054]” stands 9.13 ± 0.29.
Under “CTTATATATACATATACACACACACCCATATATATA [CACACA_site8705]” stands 9.59 ± 0.13; under “GGAATAATATAAAACACACACATAAATATAAATATA [CACACA_site3376]”, 9.45 ± 0.35.
Take “ATTAAACATACATATACACACACACCCACCCACCCA [CACACA_site8057]”: the “gcPBM binding intensity (ln)” value was 10.22 ± 0.071.
Consider “TACATACATAAACACACACACACATATATATATATA [CACACA_site8953]”, for which the “gcPBM binding intensity (ln)” value came out at 10.2 ± 0.23.
On to “CAACAAAATAAACACACACACACAAACACAAAAAAA [CACACA_site5806]”, for which the “gcPBM binding intensity (ln)” value was found to be 10.2 ± 0.27.
The value for “TAATTATGCCAACACACACACACACCCAACTAAAAA [CACACA_site8823]” was 9.965 ± 0.092; that for “ATATCTATGTTTATCTCGAATAACTTAAAAAATTAT [CACACA_negctrl_site1131]” was 8.45 ± 0.45.
The value for “CATAGGAACATAAGTTGTACGCTATACATACAACAT [XGTACX_site1054]” was 9.05 ± 0.45; that for “TCCTTTTCTTAATTTAAAAAATATAAAAAAAACGAA [CACACA_negctrl_site1821]” was 7.94 ± 0.34.
Under “TACAAAATGGGGAACACACACATATATATATATATA [CACACA_site3844]” stands 10.2 ± 0.05; under “AAAAATGAAAGGTGTACACATACAAACATAGAAAGA [CACACA_site5020]”, 9.38 ± 0.52; under “AATAAATATATATACACACCCATATATATATATATA [CACACA_site2595]”, 9.73 ± 0.014.
For “CACCATGATACATACACACAGACATATACGCATTCA [CACACA_site1008]”, the “gcPBM binding intensity (ln)” value was 9.46 ± 0.18.
For “ATTAAATCCGCACGCACACACACATATTAATAAAAA [CACACA_site3992]”, the “gcPBM binding intensity (ln)” value was 9.71 ± 0.33.
With “ATAAAAAAGAAACAAACACACATACATACAAACAAA [CACACA_site4256]”, the “gcPBM binding intensity (ln)” value was 9.47 ± 0.33.
Under “AAAAAAAAAAAAAAAACACACATATATATATAATAT [CACACA_site1159]” stands 8.96 ± 0.42; under “GATAATTATGGACACACACACACACCCACAACTAAA [CACACA_site8824]”, 10.2 ± 0.35; under “CGAAATCATATGTACACACACATATATATATATATA [CACACA_site2151]”, 10.1 ± 0.18.
Under “TAAGTATAAATATTTACACACATTTGTTTTTTTTTA [CACACA_site7731]” stands 8.78 ± 0.4; under “ATGCAATTATATAGTAGTACAAATTTATAAATATAC [XGTACX_site4869]”, 8.94 ± 0.37; under “AATAGAATAATCCTTACACACACACGCGCACGAATA [CACACA_site6365]”, 9.78 ± 0.31.
The value for “TAATAAATAAATGACACACACACACCCAAAAAAAAA [CACACA_site2623]” was 10.1 ± 0.41.
“ATATTTTGTTATGTAGATGTTGGTAGGAATTTTGGT [CACACA_negctrl_site1104]”: the “gcPBM binding intensity (ln)” value turned out to be 8.83 ± 0.4.
Consider “ACAAAAGGGGAATACACACACATATATATATATATA [CACACA_site2215]”, for which the “gcPBM binding intensity (ln)” value was 10.33 ± 0.071.
Under CGATTTTTTAAGTTTGTGCACTTAAAAACTATAACA stands 8.53 ± 0.47; under “ATATATATATTTTTATGAGGCATAAGTAATATTTTT [TGCATGCA_negctrl_site317]”, 8.53 ± 0.4; under “TTTTATGCTCAATTATTAAGAAATACTTTTTCTTCC [XGTACX_negctrl_site208]”, 8.45 ± 0.68.
For “TACATACATACATACACACACATATAGATTTATATA [CACACA_site6999]”, the “gcPBM binding intensity (ln)” value worked out at 9.48 ± 0.28.
The value for “TATAATCCATAAGAAGCACACACATATATATATATT [CACACA_site8394]” was 9.41 ± 0.3; that for “AAAAAAAAAAAAAACACACAAACAAATGAATAAATA [CACACA_site3300]” was 8.99 ± 0.54.
The value for “ACCCATATAATATATACACACATATATATATATATA [CACACA_site4731]” was 9.855 ± 0.035; that for “TAAATTATCTTTTTATGTACTTATTTTTATTATTTT [XGTACX_site3158]” was 8.73 ± 0.55.
Turning to “TATTAATACAGACACACACACACACCCAATAAAATA [CACACA_site243]”, the “gcPBM binding intensity (ln)” value came to 10.29 ± 0.05.
The value for “TGCATATACTCAAGCACACATATATATATATATATA [CACACA_site4733]” was 9.76 ± 0.13.
“ATATATATATGTATGTATATATATATATATATGTTT [CACACA_negctrl_site248]”: the “gcPBM binding intensity (ln)” value was 9.08 ± 0.34.
With “TATATATATATATATACACACACACCCACCAAAGCG [CACACA_site7904]”, the “gcPBM binding intensity (ln)” value worked out at 10.02 ± 0.021.
The value for “CCCTCCCCATGTTTAGTGCAAAAATATTTGAAATTG [GTGCAC_site9873]” was 10.1 ± 0.057.
As for “AATAAACATAAATACACACACAAAAAAAAAAACATA [CACACA_site4396]”, the “gcPBM binding intensity (ln)” value is 9.64 ± 0.33.
Under “AAAAAAAAAAAAAAAACACACATACACCCCCACCCA [CACACA_site9117]” stands 9.89 ± 0.18; under “AAAAAATATTGAAGTACACACATTATAAACTTTTTT [CACACA_site5029]”, 8.86 ± 0.49.
The value for “TACAAATATGGACACACACACATATTTATATTTATA [CACACA_site6420]” was 9.73 ± 0.4.
The value for “AGATAGATACATACACGTACATATATATATACACAT [XGTACX_site4755]” was 9.18 ± 0.35; that for “AAAAGGAATTATAGGAAATAAATATATACAAATATA [TGCATGCA_negctrl_site528]” was 8.69 ± 0.58.
Take “TTCGTTATATTTTGATGTACTGATTCATATATATAT [XGTACX_site1835]”: the “gcPBM binding intensity (ln)” value worked out at 9.09 ± 0.42.
Under “AAAAAAAAAAAAAAAACACACACAACACCCATACCT [CACACA_site9208]” stands 9.92 ± 0.14.
The value for “ACCATACATACATACACACACACACGCATATTTATA [CACACA_site7386]” was 10.1 ± 0.29; that for “TATACGCATATATACACACACATATATATATATATA [CACACA_site3416]” was 10.1 ± 0.11; that for “AAAGAAAAAAAAAAAACACACAAAAAAAATCAAAAT [CACACA_site2871]” was 9.04 ± 0.57.
Under “ATGAATAAAAAAGGTGGTACATATATATATATATAT [XGTACX_site7893]” stands 9.82 ± 0.11; under “AAAAAAAAAAAAAAAAAAAAAAAAACAATGAATTTA [GTGCAC_negctrl_site698]”, 8.82 ± 0.19.
In the case of “CATCACCTTTTTAAATGTACGCATAATACCAAAAAA [XGTACX_site1587]”, the “gcPBM binding intensity (ln)” value was determined as 8.6 ± 0.48.
Take “AAAGAAAAAAAAAAAAAAAAAAAAAAAATTATACAT [CACACA_negctrl_site7]”: the “gcPBM binding intensity (ln)” value was determined as 8.45 ± 0.64.
The value for “TAGATACATACACGCACACACATATATATATATATA [CACACA_site12]” was 10.11 ± 0.035.
Take “TACATACACAGACACACACACATATATATATATATA [CACACA_site3557]”: the “gcPBM binding intensity (ln)” value was 10.1 ± 0.19.
Under “AACACGCGCAGACACACACACACACGCACATATATA [CACACA_site7104]” stands 10.3 ± 0.28; under “ATAAATGACAGACACACACACAAAAAAAAAAAACAA [CACACA_site2626]”, 9.84 ± 0.57.
The value for “TTCATTTATATAATCACACATTTTATCATCTATGTT [CACACA_site4327]” was 8.98 ± 0.47; that for “AAGAAAATAAAATAAAAAAAAAAATAAAAAAAATAA [TGCATGCA_negctrl_site516]” was 8.37 ± 0.74.
Regarding “GAATTATATACTTATTGTACAAAAAAAAAAAAAAAA [XGTACX_site3193]”, the “gcPBM binding intensity (ln)” value amounted to 8.36 ± 0.4.
Consider “ATATTTAGGAAAAATAGTACACATTTAAATAATAAT [XGTACX_site7989]”, for which the “gcPBM binding intensity (ln)” value came out at 8.68 ± 0.47.
The value for “AAATATATTATATCATATATTAAAGCATATATTAAA [CACACA_negctrl_site1624]” was 8.43 ± 0.42; that for “TAATATTTTTTGTGTACACATATATATATATATATA [CACACA_site5504]” was 9.505 ± 0.064.
The value for “CATATACACGAACACACACACATATAAATAAATATA [CACACA_site6379]” was 9.74 ± 0.29; that for “TTATATATATTTAAAAAAATAACATAAATAAATAAA [CACACA_negctrl_site347]” was 8.29 ± 0.52.
Under “AAAAAGAAAAAAAAATGTACATAAAGTCTAATGATA [XGTACX_site4781]” stands 8.78 ± 0.49.
